From PubChem BioAssay (NCATS)
Records with an inconclusive call do not appear. Values without a mark were called inactive. The source made the active and inactive calls. Calls come from the whole dose curve; as a rule, active = well fitted curve in the direction sought with a large enough effect; inconclusive = small, poorly fitted or top-dose-only effect, or another doubt; inactive = no such curve, though single readings can be large; an effect the other way counts as inactive or inconclusive.

biological target: Rap guanine nucleotide exchange factor 3 (Homo sapiens) (UniProt O95398); assay: Confirmatory qHTS for antagonist of cAMP-regulated guanine nucleotide exchange factor 3 (EPAC1) (AID 1645880); conditions: EPAC1 Rap1B-BODIPY-GDP exchange, fluorescence; series mostly up to 115 µM; activity, negative = inhibition: at the top concentration; note: nearly all actives have a fitted effect of over 55% in size; note: potency is the fitted concentration of half-maximal effect;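 for activity, negative = inhibition: plate controls were DMSO only for no effect and full effect of the ATA control for full effect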
Summary of the method: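 Released BODIPY-GDP fluoresces less than Rap1-bound BODIPY-GDP; the signal is followed at 480/540 nm at 5-min intervals over 30 min, after 5 min at room temperature. Reactions contain 100 nM EPAC1, 250 nM RAP1B-BODIPY-GDP and 50 uM GDP; results are normalized to ATA and DMSO.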

Sequence of Rap guanine nucleotide exchange factor 3 (Homo sapiens) (O95398 whole entry, looked up): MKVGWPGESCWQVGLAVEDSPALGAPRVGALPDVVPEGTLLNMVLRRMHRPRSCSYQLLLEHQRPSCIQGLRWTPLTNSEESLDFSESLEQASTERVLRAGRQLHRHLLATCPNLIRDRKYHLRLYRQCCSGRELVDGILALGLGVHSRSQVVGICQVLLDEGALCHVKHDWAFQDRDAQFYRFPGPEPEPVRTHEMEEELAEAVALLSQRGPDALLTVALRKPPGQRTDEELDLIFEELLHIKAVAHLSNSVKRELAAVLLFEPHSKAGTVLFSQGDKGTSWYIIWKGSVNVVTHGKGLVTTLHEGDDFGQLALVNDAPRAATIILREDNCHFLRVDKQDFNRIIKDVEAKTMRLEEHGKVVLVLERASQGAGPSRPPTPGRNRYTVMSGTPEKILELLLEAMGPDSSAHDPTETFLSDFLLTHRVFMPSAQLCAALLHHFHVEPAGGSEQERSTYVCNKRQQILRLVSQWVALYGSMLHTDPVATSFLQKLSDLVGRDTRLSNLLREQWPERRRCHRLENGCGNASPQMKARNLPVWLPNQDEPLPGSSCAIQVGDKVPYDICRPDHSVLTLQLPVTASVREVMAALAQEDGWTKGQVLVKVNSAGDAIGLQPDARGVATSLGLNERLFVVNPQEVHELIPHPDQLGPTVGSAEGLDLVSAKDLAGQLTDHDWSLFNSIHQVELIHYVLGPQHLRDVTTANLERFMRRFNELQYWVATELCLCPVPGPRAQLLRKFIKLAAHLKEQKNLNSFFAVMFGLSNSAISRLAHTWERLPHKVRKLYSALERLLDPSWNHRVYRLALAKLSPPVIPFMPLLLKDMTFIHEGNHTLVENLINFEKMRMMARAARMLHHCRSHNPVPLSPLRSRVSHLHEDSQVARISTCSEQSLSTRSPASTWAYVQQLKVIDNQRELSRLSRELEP

Structure (SMILES) | Potency | activity, negative = inhibition [%]
CCc1ccc([C@@H]2CC=C(C(=O)O)[C@H](c3ccc(Br)cc3)N2S(=O)(=O)c2ccc(C)cc2)cc1 | 17.8 µM (active) | –
Cc1cc(/C=C/c2ccnc3ccccc23)ccc1N(C)C | – | -14.1
Nc1ccn(C2C=CC(CO)O2)c(=O)n1 (stereo not given) | – | -3.01
Cc1ccc2nccc(/C=C/c3ccc(N(C)C)cc3)c2c1 | – | -7.2
O=c1c2ccccc2oc2ccc(Oc3ccccc3)cc12 | – | -13.3
C=CCOc1ccc(Br)cc1/C=C1/SC(=Nc2ccc(C(=O)O)cc2)NC1=O | 30.1 µM (active) | –
c1ccc2c(N3CCCCCC3)nc(CN3CCCCC3c3nccs3)nc2c1 (stereo not given) | – | -10.4
Cc1ccc(C2SCC(=O)N2Cc2ccccc2)cc1 (stereo not given) | – | -25.4
C[C@@H]1CCC(=O)N(CC[C@H](Oc2ccccc2)c2ccccc2)CC1 | – | -24.6
C(=C\c1ccnc2ccccc12)/c1ccc2ccccc2n1 | – | -6.9
Cc1ccc2c(/C=C/c3ccc(N(C)C)cc3)ccnc2c1C | – | -10.9
Cc1ccc(CN2C(=O)CSC2c2ccc(F)cc2)cc1 (stereo not given) | – | -21.3
Cc1cc(C)c2nccc(/C=C/c3ccc(N(C)C)cc3)c2c1 | – | -4.06
Cc1ccc(S(=O)(=O)N2[C@@H](c3cccc(Cl)c3)C(C(=O)O)=CC[C@H]2c2ccc(C(C)C)cc2)cc1 | 67.5 µM (active) | –
Cc1cc(C(=O)NCc2nc(-c3cccc(NC(=O)c4ccccc4)c3)oc2C)nc(C)n1 | – | -11.2
CC(C)(C)[C@H]1CCC(=O)N([C@H](CN=[N+]=[N-])Cc2ccccc2)CC1 | – | -17
Cn1cc(/C=C/c2ccc3ccccc3n2)c2ccccc21 | – | -13.3
Cc1cnc2ccccc2c1/C=C/c1ccc(N(C)C)cc1 | – | -15
COc1cc(-c2noc(C)c2-c2ccc3[nH]ccc3c2)cc(OC)c1OC | – | -17.5
COc1ccc(C(=O)c2ccc(Br)cc2)c2ccccc12 | – | -25.2

Structure (SMILES) | Potency | activity, negative = inhibition [%]
COC(=O)c1cc(Br)c(=O)n(CCC2=CCCCC2)c1 | – | -23.1
COc1cc(C(=O)N(Cc2cc3ccc(C)cc3nc2N(C)C)C2CC2)cc(OC)c1OC | – | -9.74
COc1ccc(C2CN=NC23CCc2ccccc2C3=O)cc1 (stereo not given) | – | -19.1
C#C[C@]1(OC(C)=O)CCC2C3CCC4=CC(=O)CC[C@@H]4C3CC[C@@]21C (stereo not given in full) | – | -15
CC1Sc2ccc(C(=O)OCc3ccccc3Cl)cc2NC1=O (stereo not given) | – | -21.6
C=CCn1c(N)c(S(=O)(=O)c2cccs2)c2nc3ccccc3nc21 | 33.8 µM (active) | –
Cc1cc(N(C)C)cc(C)c1/C=C/c1ccnc2ccccc12 | – | -14.9
COc1cccc(CN(C)C(=O)c2cnn(-c3ncc4c(n3)-c3ccccc3CCC4)c2C)c1 | – | -18.3
CCCCOC(=O)Nc1ccc(S(=O)(=O)Nc2nccs2)cc1 | – | -25.9
CCOC(=O)C1CCCN(C(=O)c2cnn(-c3nccc(-c4cc(C)sc4C)n3)c2C)C1 (stereo not given) | – | -12.1
Cc1[nH]c2ccccc2c1/C=C/c1ccc2ccccc2n1 | – | -14.7
COCCCn1c(-c2ccccc2)nc2ccccc2c1=O | – | -12.2
C/C=C(\C)C(=O)OC1C(OC(=O)C2(C)OC2C)c2cc3ccc(=O)oc3cc2OC1(C)C (stereo not given) | – | -19.5
Cc1cc(C)cc(NC(=O)c2sc3nc(-c4ccccc4)cn3c2C)c1 | – | -19.6
CN(CCc1ccccc1)C(=O)c1cc(COc2cccc(C(F)(F)F)c2)on1 | – | -26.4
COc1cc(OC)c2c(-c3ccccc3)cc(=O)oc2c1 | – | -14.2
COc1cccc(C(=O)N(Cc2cc3ccc(C)cc3nc2N(C)C)C2CC2)c1OC | – | -15.8
Cc1ccc2c(/C=C/c3c[nH]c4ccccc34)ccnc2c1C | – | -10.8
CN1CC(O)C2=CC(=O)C(=O)C=C21 (stereo not given) | 2.8 µM (active) | –
O=C(CN1Cc2ccccc2OC(c2ccsc2)C1)N1CCN(Cc2ccc3c(c2)OCO3)CC1 (stereo not given) | – | -16.9

biological target: Rap guanine nucleotide exchange factor 3 (Homo sapiens) (UniProt O95398); assay: Confirmatory qHTS for agonist of cAMP-regulated guanine nucleotide exchange factor 3 (EPAC1) (AID 1645881); conditions: EPAC1 Rap1B BODIPY-GDP exchange fluorescence; series mostly up to 154 µM; activation: at the top concentration;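 note: EPAC1 catalysed release of BODIPY-GDP from Rap1B seen as fluorescence loss; 100% = effect of cAMP agonist control; nearly all actives have a fitted effect of over 75% in size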

Structure (SMILES) | activation [%]
CCc1ccc([C@@H]2CC=C(C(=O)O)[C@H](c3ccc(Br)cc3)N2S(=O)(=O)c2ccc(C)cc2)cc1 | -16.2
Cc1cc(/C=C/c2ccnc3ccccc23)ccc1N(C)C | 7.43
Nc1ccn(C2C=CC(CO)O2)c(=O)n1 (stereo not given) | 11.5
Cc1ccc2nccc(/C=C/c3ccc(N(C)C)cc3)c2c1 | 11.3
O=c1c2ccccc2oc2ccc(Oc3ccccc3)cc12 | 8.55
C=CCOc1ccc(Br)cc1/C=C1/SC(=Nc2ccc(C(=O)O)cc2)NC1=O | -2.96
c1ccc2c(N3CCCCCC3)nc(CN3CCCCC3c3nccs3)nc2c1 (stereo not given) | -5.53
Cc1ccc(C2SCC(=O)N2Cc2ccccc2)cc1 (stereo not given) | 11.2
C[C@@H]1CCC(=O)N(CC[C@H](Oc2ccccc2)c2ccccc2)CC1 | 3.5
C(=C\c1ccnc2ccccc12)/c1ccc2ccccc2n1 | 9.15
Cc1ccc2c(/C=C/c3ccc(N(C)C)cc3)ccnc2c1C | 5.43
Cc1ccc(CN2C(=O)CSC2c2ccc(F)cc2)cc1 (stereo not given) | 11.2
Cc1cc(C)c2nccc(/C=C/c3ccc(N(C)C)cc3)c2c1 | 20.8
Cc1ccc(S(=O)(=O)N2[C@@H](c3cccc(Cl)c3)C(C(=O)O)=CC[C@H]2c2ccc(C(C)C)cc2)cc1 | -20
Cc1cc(C(=O)NCc2nc(-c3cccc(NC(=O)c4ccccc4)c3)oc2C)nc(C)n1 | -1.58
CC(C)(C)[C@H]1CCC(=O)N([C@H](CN=[N+]=[N-])Cc2ccccc2)CC1 | 7.91
Cn1cc(/C=C/c2ccc3ccccc3n2)c2ccccc21 | -3.19
Cc1cnc2ccccc2c1/C=C/c1ccc(N(C)C)cc1 | 9.16
COc1cc(-c2noc(C)c2-c2ccc3[nH]ccc3c2)cc(OC)c1OC | 3.03
COc1ccc(C(=O)c2ccc(Br)cc2)c2ccccc12 | 13

Structure (SMILES) | activation [%]
COC(=O)c1cc(Br)c(=O)n(CCC2=CCCCC2)c1 | 3.44
COc1cc(C(=O)N(Cc2cc3ccc(C)cc3nc2N(C)C)C2CC2)cc(OC)c1OC | 2.57
COc1ccc(C2CN=NC23CCc2ccccc2C3=O)cc1 (stereo not given) | 10.9
C#C[C@]1(OC(C)=O)CCC2C3CCC4=CC(=O)CC[C@@H]4C3CC[C@@]21C (stereo not given in full) | -6.37
CC1Sc2ccc(C(=O)OCc3ccccc3Cl)cc2NC1=O (stereo not given) | 7.03
C=CCn1c(N)c(S(=O)(=O)c2cccs2)c2nc3ccccc3nc21 | 5.54
Cc1cc(N(C)C)cc(C)c1/C=C/c1ccnc2ccccc12 | 17.8
COc1cccc(CN(C)C(=O)c2cnn(-c3ncc4c(n3)-c3ccccc3CCC4)c2C)c1 | 3.96
CCCCOC(=O)Nc1ccc(S(=O)(=O)Nc2nccs2)cc1 | 12.1
CCOC(=O)C1CCCN(C(=O)c2cnn(-c3nccc(-c4cc(C)sc4C)n3)c2C)C1 (stereo not given) | -0.0545
Cc1[nH]c2ccccc2c1/C=C/c1ccc2ccccc2n1 | -6.68
COCCCn1c(-c2ccccc2)nc2ccccc2c1=O | 3.22
C/C=C(\C)C(=O)OC1C(OC(=O)C2(C)OC2C)c2cc3ccc(=O)oc3cc2OC1(C)C (stereo not given) | -9.47
Cc1cc(C)cc(NC(=O)c2sc3nc(-c4ccccc4)cn3c2C)c1 | 11.7
CN(CCc1ccccc1)C(=O)c1cc(COc2cccc(C(F)(F)F)c2)on1 | -1.47
COc1cc(OC)c2c(-c3ccccc3)cc(=O)oc2c1 | -2.27
COc1cccc(C(=O)N(Cc2cc3ccc(C)cc3nc2N(C)C)C2CC2)c1OC | 2.85
Cc1ccc2c(/C=C/c3c[nH]c4ccccc34)ccnc2c1C | -3.38
CN1CC(O)C2=CC(=O)C(=O)C=C21 (stereo not given) | -2.8
O=C(CN1Cc2ccccc2OC(c2ccsc2)C1)N1CCN(Cc2ccc3c(c2)OCO3)CC1 (stereo not given) | 7.82
